From PubChem BioAssay AID1159580 (chemical genetic matrix, 2015)
Among all 5,500 compounds or so, about 2,000 (36%) were called active. Another 18% or so got no clear call; they are omitted. No stated cut-off is given here; in the data, active means normalized growth mostly below about 0.91 (no sharp cut-off); inconclusive means no clear call, values can overlap the other calls; inactive means mostly above about 0.92. The list shows a part of the results.

Assay: chemical genetic growth profiling, strain panel (AID 1159580);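 further: tested at 20 µM; growth read once vehicle control cultures reached saturation at 30 °C; 1 = growth at the plate median or of vehicle wells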
Details: growth OD

Measured: normalized growth

COc1ccc2c(c1O)OCC1c3cc4c(cc3OC21)OCO4 (stereo unspecified)
active: S. cerevisiae deletion strains, locus YNL307C, strain MCK1, stronger effect = lower value 0.904
inactive: S. cerevisiae deletion strains, locus YAL013W, strain DEP1, stronger effect = lower value 0.991 | S. cerevisiae deletion strains, locus YBR021W, strain FUR4, stronger effect = lower value 0.964 | S. cerevisiae deletion strains, locus YBR229C, strain ROT2, stronger effect = lower value 0.96 | S. cerevisiae deletion strains, locus YCL029C, strain bik1, stronger effect = lower value 1 | S. cerevisiae deletion strains, locus YDL035C, strain GPR1, stronger effect = lower value 0.935 | S. cerevisiae deletion strains, locus YDL074C, strain BRE1, stronger effect = lower value 0.882 | S. cerevisiae deletion strains, locus YDL101C, strain DUN1, stronger effect = lower value 0.953 | S. cerevisiae deletion strains, locus YDL134C, strain PPH21, stronger effect = lower value 0.986 | S. cerevisiae deletion strains, locus YDL185W, strain tfp1, stronger effect = lower value 0.957 | S. cerevisiae deletion strains, locus YDL192W, strain arf1, stronger effect = lower value 0.986 | S. cerevisiae deletion strains, locus YDR101C, strain arx1, stronger effect = lower value 0.986 | S. cerevisiae deletion strains, locus YDR150W, strain NUM1, stronger effect = lower value 0.983 | S. cerevisiae deletion strains, locus YDR162C, strain NBP2, stronger effect = lower value 0.88 | S. cerevisiae deletion strains, locus YDR318W, strain mcm21, stronger effect = lower value 0.979 | S. cerevisiae deletion strains, locus YDR388W, stronger effect = lower value 1 | S. cerevisiae deletion strains, locus YDR502C, strain sam2, stronger effect = lower value 0.952 | S. cerevisiae deletion strains, locus YEL061C, strain CIN8, stronger effect = lower value 0.987 | S. cerevisiae deletion strains, locus YER110C, stronger effect = lower value 0.994 | S. cerevisiae deletion strains, locus YER155C, strain BEM2, stronger effect = lower value 1 | S. cerevisiae deletion strains, locus YER167W, strain BCK2, stronger effect = lower value 1 | S. cerevisiae deletion strains, locus YGL078C, strain dbp3, stronger effect = lower value 0.983 | S. cerevisiae deletion strains, locus YGL086W, strain mad1, stronger effect = lower value 0.996 | S. cerevisiae deletion strains, locus YGL248W, strain PDE1, stronger effect = lower value 0.974 | S. cerevisiae deletion strains, locus YGR078C, strain PAC10, stronger effect = lower value 0.909 | S. cerevisiae deletion strains, locus YGR135W, strain pre9, stronger effect = lower value 0.958 | S. cerevisiae deletion strains, locus YGR229C, strain SMI1, stronger effect = lower value 0.909 | S. cerevisiae deletion strains, locus YGR252W, strain gcn5, stronger effect = lower value 0.857 | S. cerevisiae deletion strains, locus YHR030C, strain SLT2, stronger effect = lower value 1 | S. cerevisiae deletion strains, locus YHR079C, strain IRE1 (second series), stronger effect = lower value 0.982 | S. cerevisiae deletion strains, locus YHR094C, strain hxt1, stronger effect = lower value 1 | S. cerevisiae deletion strains, locus YHR129C, strain ARP1, stronger effect = lower value 0.988 | S. cerevisiae deletion strains, locus YHR200W, strain rpn10, stronger effect = lower value 0.998 | S. cerevisiae deletion strains, locus YIL066C, strain RNR3, stronger effect = lower value 0.974 | S. cerevisiae deletion strains, locus YIL073C, strain SPO22, stronger effect = lower value 1.01 | S. cerevisiae deletion strains, locus YIL125W, strain kgd1, stronger effect = lower value 0.99 | S. cerevisiae deletion strains, locus YIR030C, strain dcg1, stronger effect = lower value 0.986 | S. cerevisiae deletion strains, locus YJL095W, strain BCK1, stronger effect = lower value 0.924 | S. cerevisiae deletion strains, locus YJL134W, strain LCB3, stronger effect = lower value 0.998 | S. cerevisiae deletion strains, locus YJL168C, strain set2, stronger effect = lower value 0.987 | S. cerevisiae deletion strains, locus YJL187C, strain SWE1 (second series), stronger effect = lower value 0.939 | S. cerevisiae deletion strains, locus YJR043C, strain POL32, stronger effect = lower value 0.987 | S. cerevisiae deletion strains, locus YJR075W, strain HOC1, stronger effect = lower value 0.939 | S. cerevisiae deletion strains, locus YKL009W, strain mrt4, stronger effect = lower value 0.92 | S. cerevisiae deletion strains, locus YKL068W, stronger effect = lower value 0.998 | S. cerevisiae deletion strains, locus YKL085W, strain MDH1 (second series), stronger effect = lower value 1.01 | S. cerevisiae deletion strains, locus YKL085W, strain MDH1, stronger effect = lower value 1.01 | S. cerevisiae deletion strains, locus YKL190W, strain CNB1, stronger effect = lower value 0.979 | S. cerevisiae deletion strains, locus YKR001C, strain vps1, stronger effect = lower value 0.963 | S. cerevisiae deletion strains, locus YLR039C, strain RIC1, stronger effect = lower value 0.846 | S. cerevisiae deletion strains, locus YLR058C, strain SHM2, stronger effect = lower value 0.971 | S. cerevisiae deletion strains, locus YLR102C, strain apc9, stronger effect = lower value 0.983 | S. cerevisiae deletion strains, locus YLR262C, strain YPT6, stronger effect = lower value 0.851 | S. cerevisiae deletion strains, locus YLR268W, strain sec22, stronger effect = lower value 0.938 | S. cerevisiae deletion strains, locus YLR330W, strain CHS5, stronger effect = lower value 0.991 | S. cerevisiae deletion strains, locus YLR342W, strain FKS1 (second series), stronger effect = lower value 0.946 | S. cerevisiae deletion strains, locus YLR371W, strain rom2, stronger effect = lower value 1 | S. cerevisiae deletion strains, locus YLR418C, strain cdc73, stronger effect = lower value 0.903 | S. cerevisiae deletion strains, locus YML016C, strain PPZ1, stronger effect = lower value 0.992 | S. cerevisiae deletion strains, locus YML032C, strain rad52, stronger effect = lower value 0.987 | S. cerevisiae deletion strains, locus YML124C, strain tub3, stronger effect = lower value 1.01 | S. cerevisiae deletion strains, locus YMR078C, strain ctf18, stronger effect = lower value 0.988 | S. cerevisiae deletion strains, locus YMR223W, strain ubp8, stronger effect = lower value 0.976 | S. cerevisiae deletion strains, locus YMR263W, strain SAP30, stronger effect = lower value 0.929 | S. cerevisiae deletion strains, locus YMR307W, strain GAS1, stronger effect = lower value 1.04 | S. cerevisiae deletion strains, locus YNL067W, strain RPL9B, stronger effect = lower value 0.929 | S. cerevisiae deletion strains, locus YNL128W, strain TEP1, stronger effect = lower value 0.929 | S. cerevisiae deletion strains, locus YNL153C, strain GIM3, stronger effect = lower value 0.936 | S. cerevisiae deletion strains, locus YNL233W, strain BNI4, stronger effect = lower value 0.971 | S. cerevisiae deletion strains, locus YNL250W, strain rad50, stronger effect = lower value 0.994 | S. cerevisiae deletion strains, locus YNL271C, strain bni1, stronger effect = lower value 0.98 | S. cerevisiae deletion strains, locus YNL298W, strain CLA4, stronger effect = lower value 0.958 | S. cerevisiae deletion strains, locus YNL322C, strain KRE1, stronger effect = lower value 0.981 | S. cerevisiae deletion strains, locus YNR052C, strain pop2, stronger effect = lower value 0.987 | S. cerevisiae deletion strains, locus YOL006C, strain TOP1, stronger effect = lower value 0.783 | S. cerevisiae deletion strains, locus YOL012C, strain htz1 1.07 | S. cerevisiae deletion strains, locus YOL147C, strain pex11, stronger effect = lower value 1 | S. cerevisiae deletion strains, locus YOR061W, strain CKA2, stronger effect = lower value 0.969 | S. cerevisiae deletion strains, locus YOR069W, strain VPS5, stronger effect = lower value 1 | S. cerevisiae deletion strains, locus YOR136W, strain idh2, stronger effect = lower value 0.999 | S. cerevisiae deletion strains, locus YOR144C, strain elg1, stronger effect = lower value 0.994 | S. cerevisiae deletion strains, locus YOR184W, strain ser1, stronger effect = lower value 0.907 | S. cerevisiae deletion strains, locus YOR316C, strain cot1, stronger effect = lower value 0.988 | S. cerevisiae deletion strains, locus YPL055C, strain LGE1, stronger effect = lower value 0.883 | S. cerevisiae deletion strains, locus YPL241C, strain CIN2, stronger effect = lower value 0.99 | S. cerevisiae deletion strains, locus YPR119W, strain clb2, stronger effect = lower value 0.999 | S. cerevisiae deletion strains, locus YPR141C, strain kar3, stronger effect = lower value 0.997 | S. cerevisiae deletion strains, locus YPR163C, strain tif3, stronger effect = lower value 0.964 | S. cerevisiae deletion strains, locus YPR167C, strain met16, stronger effect = lower value 0.984 | S. cerevisiae deletion strains, strain wtn01, stronger effect = lower value 0.946 | S. cerevisiae strains, strain wild type, stronger effect = lower value 0.994
